These results are taken from PubChem BioAssay (EPA / NIEHS).

Common to all, as to details: mRNA level, 48 h; actives raise or lower the signal
Read-out in assay [1]: Fatty Acid-Binding Protein 1 (FABP1), FABP1 (gene 2168)
Nature of the assay: LTEA_HepaRG_FABP1: Life Technologies and Expression Analysis (LTEA) Assay for Fatty Acid-Binding Protein 1 (FABP1) using HepaRG (AID 2283494). In a few lines:
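Differentiated human HepaRG cells were exposed in duplicate for 48 h in serum-free induction medium to 8-point half-log concentration series topping at 100 uM in 0.5% DMSO. FABP1 mRNA measured by TaqMan qRT-PCR, normalized to ACTB/GAPDH/POLR2A; bidirectional fit versus DMSO.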

Read-out in assay [2]: Cytochrome P450 4A22 (Homo sapiens) (UniProt Q5TCH4)
Nature of the assay: LTEA_HepaRG_CYP4A22: Life Technologies and Expression Analysis (LTEA) Assay for Cytochrome P450 4A22 (CYP4A22) using HepaRG (AID 2283495). The method in brief:
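Differentiated HepaRG cells in serum-free induction medium exposed 48 h in duplicate to eight half-log concentrations up to 100 uM in 0.5% DMSO. CYP4A22 mRNA quantified by TaqMan qRT-PCR, normalized to ACTB, GAPDH and POLR2A; bidirectional fit versus DMSO.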

Read-out in assay [3]: Cytochrome P450 7A1 (Homo sapiens) (UniProt P22680)
Kind of assay: LTEA_HepaRG_CYP7A1: Life Technologies and Expression Analysis (LTEA) Assay for Cytochrome P450 7A1 (CYP7A1) using HepaRG (AID 2283496). The method in brief: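 Gene expression endpoint in human HepaRG liver cells treated for 48 h with test chemicals (up to 100 uM, 0.5% DMSO). Values come from bidirectional concentration-response fitting versus DMSO.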

Read-out in assay [4]: Glutathione S-Transferase (GSTA2), GSTA2 (gene 2939)
Nature of the assay: LTEA_HepaRG_GSTA2: Life Technologies and Expression Analysis (LTEA) Assay for Glutathione S-Transferase (GSTA2) using HepaRG (AID 2283497). In a few lines:
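Human HepaRG cells, plated 48 h, then exposed in serum-free induction medium for 48 h to eight half-log concentrations up to 100 uM in 0.5% DMSO, duplicate. GSTA2 mRNA by qRT-PCR, normalized to ACTB/GAPDH/POLR2A; bidirectional fit versus DMSO.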

Read-out in assay [5]: Glutamate-cysteine ligase catalytic (GCLC), GCLC (gene 2729)
Kind of assay: LTEA_HepaRG_GCLC: Life Technologies and Expression Analysis (LTEA) Assay for Glutamate-cysteine ligase catalytic (GCLC) using HepaRG (AID 2283498). The method in brief: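 Differentiated human HepaRG cells, plated 48 h then switched to serum-free induction medium, were exposed in duplicate for 48 h to 8 half-log concentrations topping at 100 uM in 0.5% DMSO. GCLC mRNA was quantified by qRT-PCR against ACTB, GAPDH and POLR2A.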

Read-out in assay [6]: growth arrest and DNA damage 45 (GADD45G), GADD45G (gene 10912)
Kind of assay: LTEA_HepaRG_GADD45G: Life Technologies and Expression Analysis (LTEA) Assay for growth arrest and DNA damage 45 (GADD45G) using HepaRG (AID 2283499). The method in brief: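 Differentiated human HepaRG cells, 48 h post-plating, exposed 48 h in serum-free induction medium to 8 half-log concentrations (top 100 uM, 0.5% DMSO) in duplicate. GADD45G mRNA measured by Fluidigm TaqMan qRT-PCR, normalized to ACTB, GAPDH, POLR2A; bidirectional fit versus DMSO.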

Read-out in assay [7]: Glutamate-cysteine ligase regulatory (GCLM), GCLM (gene 2730)
Nature of the assay: LTEA_HepaRG_GCLM: Life Technologies and Expression Analysis (LTEA) Assay for Glutamate-cysteine ligase regulatory (GCLM) using HepaRG (AID 2283500). In a few lines: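 Human liver HepaRG cultures receive test chemicals for 48 hours at up to 100 uM in 0.5% DMSO. GCLM expression is measured by qRT-PCR and analysed for increases or decreases against vehicle.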

Read-out in assay [8]: Glutathione S-transferase M3 (GSTM3), GSTM3 (gene 2947)
Nature of the assay: LTEA_HepaRG_GSTM3: Life Technologies and Expression Analysis (LTEA) Assay for Glutathione S-transferase M3 (GSTM3) using HepaRG (AID 2283501). In a few lines:
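Differentiated human HepaRG cells were exposed in duplicate for 48 h in serum-free induction medium, 8 points from 100 uM top in half-log steps, 0.5% DMSO. GSTM3 mRNA was measured by TaqMan qRT-PCR, normalized to ACTB, GAPDH and POLR2A; bidirectional fit versus DMSO.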

Read-out in assay [9]: Heat shock 70 kDa protein 1 (HSPA1A), gene 3303
Kind of assay: LTEA_HepaRG_HSPA1A: Life Technologies and Expression Analysis (LTEA) Assay for Heat shock 70 kDa protein 1 (HSPA1A) using HepaRG (AID 2283502). In a few lines: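 HSPA1A induction in human HepaRG liver cells is measured after 48 h of chemical treatment (100 uM maximum, 0.5% DMSO vehicle). Expression comes from qRT-PCR normalized to endogenous controls.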

Read-out in assay [10]: Hypoxia-inducible factor 1-alpha (Homo sapiens) (UniProt Q16665)
Nature of the assay: LTEA_HepaRG_HIF1A: Life Technologies and Expression Analysis (LTEA) Assay for Hypoxia-inducible factor 1 (HIF1A) Trancription factor using HepaRG (AID 2283503). The method in brief: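 HepaRG, 48 h exposure, 8-pt half-log series from 100 uM, 0.5% DMSO vehicle, duplicates. Readout: HIF1A transcript by qRT-PCR (Fluidigm array), housekeeping-normalised. Bidirectional curve fit vs DMSO baseline.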

Each structure is given as a SMILES string. “And” between values parts separate entries of the source, which are not always exact repeats. Identical values can stand only once. The source holds several records for some structures; these can differ, active in one and inactive in another. The source made the active and inactive calls. How the source made its calls: active means hit-call score of the fitted dose curve at least 0.9, where 1 is the maximum; inactive means score below 0.9.

Hypoxia-inducible factor 1-alpha (Homo sapiens), sequence (Q16665 whole entry, looked up): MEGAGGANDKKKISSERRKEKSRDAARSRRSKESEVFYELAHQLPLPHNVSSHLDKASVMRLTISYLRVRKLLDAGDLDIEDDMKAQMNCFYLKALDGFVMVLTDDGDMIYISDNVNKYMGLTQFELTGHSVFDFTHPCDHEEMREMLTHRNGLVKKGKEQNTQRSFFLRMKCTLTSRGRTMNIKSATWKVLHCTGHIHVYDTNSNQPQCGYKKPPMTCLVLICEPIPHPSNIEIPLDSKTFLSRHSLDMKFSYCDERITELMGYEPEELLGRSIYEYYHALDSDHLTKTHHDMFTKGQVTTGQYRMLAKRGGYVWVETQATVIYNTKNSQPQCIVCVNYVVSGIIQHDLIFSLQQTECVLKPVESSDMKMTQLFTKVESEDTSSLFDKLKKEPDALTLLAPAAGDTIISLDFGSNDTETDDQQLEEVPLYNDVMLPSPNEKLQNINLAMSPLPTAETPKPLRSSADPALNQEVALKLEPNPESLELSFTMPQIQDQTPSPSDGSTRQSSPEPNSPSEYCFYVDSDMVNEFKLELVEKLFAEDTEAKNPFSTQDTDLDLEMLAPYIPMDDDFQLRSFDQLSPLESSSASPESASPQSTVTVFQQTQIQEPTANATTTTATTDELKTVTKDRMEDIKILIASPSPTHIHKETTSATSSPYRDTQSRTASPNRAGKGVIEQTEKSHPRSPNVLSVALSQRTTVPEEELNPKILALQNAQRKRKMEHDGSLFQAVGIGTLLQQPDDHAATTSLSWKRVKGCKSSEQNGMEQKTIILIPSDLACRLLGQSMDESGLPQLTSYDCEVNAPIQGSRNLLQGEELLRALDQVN

For `CC(C)CCCCCCc1ccc(O)cc1`, the outcome in assay [1], in [2], in assay [3], in assay [4], in assay [5] and in assay [6] was inactive. The outcome in [7], in assay [8], in assay [9] and in assay [10] was inactive.
On to `O=C(Nc1ccc([N+](=O)[O-])cc1Cl)c1cc(Cl)ccc1O`, for which the AC50 in assay [1] was 2.25 µM (active); in [2], 14.2 µM (active); in assay [3] it was 13.6 µM (active); in assay [4], 2.84 µM (active); in [5], 4.26 µM (active); in assay [8], 25 µM (active). In addition, the call in [6], in assay [7] and in assay [9] was inactive.
As to `CC(=O)S[C@@H]1CC2=CC(=O)CC[C@]2(C)[C@H]2CC[C@@]3(C)[C@@H](CC[C@@]34CCC(=O)O4)[C@H]12`, the AC50 was 54.4 µM (active) in [1]; 50 µM (active) in assay [2]; 62.4 µM (active) in assay [3]; 69.5 µM (active) in assay [4]; 50 µM (active) in [5]; 32.7 µM (active) in assay [6]. Moreover, the compound was called inactive in [7], in assay [8], in assay [9] and in assay [10].
Regarding `S=C(S)NCCNC(=S)S.[Mn+2].[S-]C([S-])=NCCN=C([S-])[S-].[Zn+2]`, the AC50 in [1] was 1.18 µM (active) and 1.26 µM (active) and 1.71 µM (active); in assay [2], 1.38 µM (active) and 1.35 µM (active); in [3], 1.57 µM (active) and 1.44 µM (active) and 1.47 µM (active); in [4] it was 890 nM (active) and 1.14 µM (active) and 997 nM (active); in assay [6], 3.67 µM (active) and 2.31 µM (active) and 3.97 µM (active); in [7], 25 µM (active). Further, the AC50 in [8] is 0.827 µM (active); in [9] it was 1.21 µM (active) and 4.71 µM (active); in [10] it was 1.63 µM (active). Besides, the compound was called inactive in assay [5], in assay [7], in [8], in assay [9] and in assay [10].
As for `CCCOC(=O)c1ccc(C(=O)OCCC)nc1`, the compound was classed as inactive in [1], in [2], in [3], in [4], in assay [5] and in assay [6]. In addition, the compound was called inactive in assay [7], in assay [8], in assay [9] and in [10].
Take `CCOC(=O)NCCOc1ccc(Oc2ccccc2)cc1`: the AC50 in assay [1] is 79.1 µM (active); in [2], 83.2 µM (active); in [3], 83.9 µM (active); in assay [4] it was 88.5 µM (active); in assay [6], 73.5 µM (active); in assay [7], 82.4 µM (active). In addition, the compound was called inactive in assay [5], in assay [8], in [9] and in assay [10].
In the case of `COC(=O)c1ccccc1C(=O)O`, the call in [1], in assay [2], in assay [3], in assay [4], in [5] and in [6] was inactive. For the same compound, the result in assay [7], in [8], in assay [9] and in [10] was inactive.
For `CCCCC(CC)CN1C(=O)C2C3C=CC(C3)C2C1=O` (configuration not stated), the AC50 in [1] was 72.5 µM (active); in assay [2] it was 62.5 µM (active); in assay [3], 73.6 µM (active); in assay [4], 79.5 µM (active); in [6], 50 µM (active); in [7], 50 µM (active). The call in [5], in [8], in assay [9] and in assay [10] was inactive.
Consider `c1ccc2[nH]c(-c3cscn3)nc2c1`, for which the outcome in [1], in assay [2], in assay [3], in [4], in [6] and in [7] was inactive. Also, the compound was classed as inactive in assay [8], in assay [9] and in assay [10]. Moreover, the AC50 in assay [5] is 50 µM (active).
For `C#C[C@]1(O)CC[C@H]2[C@@H]3CCC4=CC(=O)CC[C@@H]4[C@H]3CC[C@@]21CC`, the values for the AC50 in [1] and in assay [3] were 0.713 µM (active) and 0.056 µM (active), respectively. The call in assay [2], in assay [4], in assay [5], in assay [6], in assay [7] and in assay [8] was inactive. The result in [9] and in [10] was inactive.
Consider `Cc1nn(C)c(Oc2ccccc2)c1C=NOCc1ccc(C(=O)OC(C)(C)C)cc1`, for which the AC50 is 7.21 µM (active) in [1]; 2.91 µM (active) in assay [2]; 34.7 µM (active) in assay [3]; 30.4 µM (active) in assay [4]; 3.1 µM (active) in [6]; 17.6 µM (active) in assay [7]. Further, the results for the AC50 in [8] and in assay [9] were 3 µM (active) and 1.57 µM (active), respectively. The call in assay [5] and in assay [10] was inactive.
As for `CCOC(=O)C(C)Oc1ccc(Oc2nc3ccc(Cl)cc3o2)cc1` (configuration not stated), the call in assay [1], in assay [2], in assay [5], in assay [6], in assay [7] and in assay [8] was inactive. The compound was classed as inactive in [9] and in assay [10]. The AC50 in [3] was 19.9 µM (active); in assay [4] it was 38.3 µM (active).
Regarding `CCN(Cc1c(F)cccc1Cl)c1c([N+](=O)[O-])cc(C(F)(F)F)cc1[N+](=O)[O-]`, the AC50 was 38.7 µM (active) in assay [1]; 50 µM (active) in [3]; 11.7 µM (active) in [4]; 50 µM (active) in assay [5]; 50 µM (active) in assay [7]; 50 µM (active) in [9]. The outcome in [2], in [6], in assay [8] and in assay [10] was inactive.
Take `CN(C)C(=O)Nc1ccc(Cl)c(Cl)c1`: the AC50 in assay [1] was 50 µM (active); in [3] it was 6.86 µM (active); in assay [4], 50 µM (active); in assay [5] it was 35.8 µM (active); in [7], 50 µM (active). For the same compound, the result in assay [2], in [6], in assay [8], in [9] and in [10] was inactive.
With `COC(=O)CSc1cc(N=c2sc(=O)n3n2CCCC3)c(F)cc1Cl`, the result in [1], in [2], in assay [3], in [4], in assay [5] and in [6] was inactive. Besides, the outcome in assay [7], in assay [8], in assay [9] and in assay [10] was inactive.
With `CC(=O)[C@H]1CC[C@H]2[C@@H]3CCC4=CC(=O)CC[C@]4(C)[C@H]3CC[C@]12C`, the AC50 in [1] is 35.8 µM (active); in assay [2], 31.1 µM (active); in [3], 26.8 µM (active); in [4], 34.5 µM (active); in [5], 91.1 µM (active); in [6] it was 23 µM (active). Further, the AC50 in [8] was 93.1 µM (active); in assay [9] it was 70.2 µM (active). Further, in assay [7], the result was inactive.
Turning to `CCCN(CCC)c1c([N+](=O)[O-])cc(C(F)(F)F)c(N)c1[N+](=O)[O-]`, the AC50 was 24.9 µM (active) in assay [1]; 22 µM (active) in assay [2]; 36.6 µM (active) in [3]; 28.6 µM (active) in assay [7]; 50 µM (active) in assay [9]. Moreover, the compound was called inactive in [4], in [5], in assay [6], in assay [8] and in assay [10].
